In a collection of fitness landscapes (doi:10.1016/j.celrep.2020.107928):
The full ranking holds about 81,000 sequences; the median of “one-hybrid fitness for binding NBS DNA” is about -0.1, and the highest 2% start at about 0.36. The sample holds the highest values, similar sequences and a random draw of the others, so the mix is not that of the screen.

B1: Caulobacter ParB omega fusion; a variant is named by its letters at X, in order, B8GW30 (parent)
chain: MESVVVGEPGMSEGRRGLGRGLSALLGEVDAAPAQAPGEQLGGSREAPIEILQRNPDQPRRTFREEDLEDLSNSIREKGVLQPILVRPSPDTAGEYQIVAGERAWRAAQRAGLKTVPIMVRELDDLAVLEIGIIENVQRADLNVLEEALSYKVLMEKFERTQENIAQTIGKSXSHVANXMRLLXLPDEVQSYLVSGELTAXHARAIAAAADPVALAKQIIEGGLSVRETEALARKAPNLSAGKSKGGRPPRVKDTDTQALESDLSSVLGLDVSIDHRGSTGTLTITYATLEQLDDLCNRLTRGI

Variants of: B1
Assay: one-hybrid fitness for binding NBS DNA (the Noc-binding site; scaled: cognate 1, non-cognate 0); higher = stronger binding
Details: with NBS DNA site
How it was run: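 Selection: bacterial one-hybrid in E. coli USO, HIS3 reporter with the site 19 bp from the promoter, 48 hours at 37°C on M9-minus-histidine plus 0.1 mM IPTG and 5 mM 3-AT. Libraries were Caulobacter ParB with four randomised specificity codons, sequenced on Illumina before and after selection. Fitness is the rescaled log change in variant-to-wild-type read ratio, anchored to the cognate and non-cognate sites.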

Variant	one-hybrid fitness for binding NBS DNA
QLSS	0.317
QASD	≤ 0.2
TKRI	≤ 0.2
FEYS	≤ 0.2
SKTD	≤ 0.2
HPSA	≤ 0.2
RYAA	≤ 0.2
WFRC	≤ 0.2
AMMM	≤ 0.2
SFTI	≤ 0.2
QPST	≤ 0.2
QIST	0.311
QCST	0.553
KDHS	≤ 0.2
QTKT	0.883
QTVT	0.517
NTKT	≤ 0.2
DTKT	≤ 0.2
IWTS	≤ 0.2
SWRY	≤ 0.2
VSWL	≤ 0.2
RRWC	0.393
RKRC	0.4
RKYC	≤ 0.2
RRRC	0.39
MVES	≤ 0.2

Variant	one-hybrid fitness for binding NBS DNA
RRDC	0.318
MVEC	0.453
MVER	0.34
RCWC	≤ 0.2
RKDC	≤ 0.2
RRYC	0.313
RSWC	≤ 0.2
RQIE	≤ 0.2
ITGG	≤ 0.2
VFDW	≤ 0.2
QNAP	≤ 0.2
SDVV	≤ 0.2
ANIL	≤ 0.2
GEAG	≤ 0.2
AWVG	≤ 0.2
LYSD	≤ 0.2
VKHG	≤ 0.2
FRVT	≤ 0.2
LRPY	≤ 0.2
RCRC	0.391
RSRC	0.355
RPRC	≤ 0.2
AGSH	≤ 0.2
ISGM	≤ 0.2
RNRR	0.504
RNNS	0.388

Variant	one-hybrid fitness for binding NBS DNA
RNKN	≤ 0.2
RNIR	≤ 0.2
RNNP	≤ 0.2
RNYR	≤ 0.2
RNKS	0.489
RNVS	≤ 0.2
RNKH	0.237
RNKR	0.535
RNDS	≤ 0.2
RNVR	≤ 0.2
GHAT	≤ 0.2
RHRC	0.295
IAAT	≤ 0.2
AKCT	≤ 0.2
RNNR	0.381
RNND	≤ 0.2
RNDR	≤ 0.2
TPFG	≤ 0.2
MWSR	≤ 0.2
HRYM	≤ 0.2
RPVC	≤ 0.2
RRKC	0.375
RCVC	≤ 0.2
RRLC	0.301
RRVC	0.414
RRHC	0.363

Variant	one-hybrid fitness for binding NBS DNA
PACV	≤ 0.2
QHSI	≤ 0.2
KQRS	0.224
QQRL	0.329
QQYF	≤ 0.2
QQRF	0.387
QQRS	0.714
QQQH	≤ 0.2
QQQS	0.428
QQRD	0.286
QQQN	≤ 0.2
QQRP	0.312
QQRH	0.645
QQFF	≤ 0.2
DWKY	≤ 0.2
RGQM	≤ 0.2
NLNF	≤ 0.2
VHRM	≤ 0.2
GFMT	≤ 0.2
YDNR	≤ 0.2
NHAS	≤ 0.2
GPQT	≤ 0.2
EHTR	≤ 0.2
QQWS	0.397
QQSS	0.436
QQHS	0.476

Variant	one-hybrid fitness for binding NBS DNA
QQHN	≤ 0.2
QQDN	≤ 0.2
QQYN	≤ 0.2
QQSH	0.208
QQRN	0.466
QQHD	≤ 0.2
QQSN	≤ 0.2
QQWG	≤ 0.2
QQWF	≤ 0.2
AVSG	≤ 0.2
DTKE	≤ 0.2
VVTF	≤ 0.2
TFLI	≤ 0.2
TFAN	≤ 0.2
CKWT	≤ 0.2
QQGN	≤ 0.2
QQYS	0.406
QQNM	0.206
QQLH	0.22
QQLS	0.373
QQGS	0.443
QQLP	≤ 0.2
QQNS	0.515
QQDS	0.282
QQGP	≤ 0.2
DMCG	≤ 0.2

Variant	one-hybrid fitness for binding NBS DNA
LNDN	≤ 0.2
HIRY	≤ 0.2
MHFS	≤ 0.2
ATTP	≤ 0.2
ESGF	≤ 0.2
LAAR	≤ 0.2
SNHH	≤ 0.2
VFVQ	≤ 0.2
PNVF	≤ 0.2
NEKR	≤ 0.2
QQFS	0.284
QQAS	0.435
QQAM	≤ 0.2
VHVQ	≤ 0.2
TYPP	≤ 0.2
SRMD	≤ 0.2
YAHL	≤ 0.2
NRKT	0.213
DRKT	≤ 0.2
QRKT	0.848
QRVT	0.69
SAIP	≤ 0.2
QINI	≤ 0.2
